# Sampled rows, rich in hits. Any-hit rate of the full collection: about 19%.
# IL-1B inflam inh: blocks inflammasome-driven IL-1 beta release; 360,000 compounds, 4.7% hits; activity change, % at 57.5 µM; THP-1 LPS/ATP IL-1B secretion, AlphaLISA, 16 h; active compounds read low; in the data active means activity change below about -50%; inconclusive means mostly about -30% to -49%; further: on the % scale 0 is the no-effect control and ±100 the full control effect
#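 THP-1 cells pretreated 1 hr with compounds (up to 57.5 uM final), then stimulated with LPS (250 ng/mL final) plus ATP (1.25 mM final); secreted IL-1B measured by AlphaLISA after 16 hr, decreased signal indicating inhibition.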
# TDP1 cell noCPT: qHTS for Inhibitors of human tyrosyl-DNA phosphodiesterase 1 (TDP1): qHTS in cells in absence of CPT | Potency, µM (highest dose often 46.2 µM), without a hit: at the top dose activity change, negative = growth inhibition, actives largely listed as inhibitors | DT40 Tdp1-/- hTDP1 cells, no CPT, ATP luminescence, 48 h | AID 686978, 2013 | 420,000 compounds, 15% hits; further: potency means the concentration at half of the fitted maximal effect; on the % scale 0 is the no-effect control and ±100 the full control effect; nearly all actives have a fitted effect of over 55% in size
#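 No-CPT arm: Tdp1-/-;hTDP1 DT40 cells (400/well) plus compounds, incubated ≥48 hr at 37 °C. Readout CellTiter-Glo luminescence.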
# HepG2 viability: kills HepG2 cells in TGF-b inhibitor counter-screen; HepG2 CAGA-GFP viability, ATP luminescence, 18 h; Potency, µM (titrated, usually from 46.1 µM), without a hit: at the highest dose activity change, negative = cytotoxicity, hits mostly cytotoxic; 410,000 compounds, 0.76% hits; AID 588856; further: potency means the concentration at half of the fitted maximal effect
#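 HepG2 CAGA-GFP cells (1000/well, DMEM with 1% FBS) received compound, then TGF-beta at 500 pg/mL final, and were incubated 18 hours at 37 degrees C. Viability was read by CellTiter-Glo luminescence. Media-only wells were set as complete cell-killing and DMSO as no toxicity.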
# DT40 TDP1 CPT: growth inhibition of DT40 Tdp1-/-;hTDP1 cells with camptothecin (screen for TDP1 inhibitors); chicken DT40 Tdp1-/-;hTDP1 cells + 20 nM CPT, ATP luminescence, 48 h; Potency, µM (titrated, usually from 46.2 µM), for inactives: at the highest dose activity change, negative = growth inhibition, hits mostly inhibitors; 420,000 compounds, 12% hits; further: potency means the concentration at half of the fitted maximal effect; on the % scale 0 is the no-effect control and ±100 the full control effect; nearly all actives have a fitted effect of over 55% in size
#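 Chicken DT40 Tdp1-/- cells stably complemented with human TDP1 were seeded at 400 cells/well in medium containing 20 nM camptothecin, exposed to pin-transferred compounds, and grown at 37 °C for at least 48 hr. Viability was read as ATP luminescence.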
# TDP1 block: blocks human tyrosyl-DNA phosphodiesterase 1; Q9NUW8; recombinant TDP1, AlphaScreen DNA substrate cleavage; Potency, µM (highest dose often 130 µM), without a hit: at the highest dose activity change, negative = inhibition, most hits filed as inhibitors; 350,000 compounds, 0.28% hits; AID 485290; further: potency means the concentration at half of the fitted maximal effect; on the % scale 0 is the no-effect control and ±100 the full control effect; nearly all actives have a fitted effect of over 40% in size
# Target sequence (Q9NUW8 whole entry, looked up): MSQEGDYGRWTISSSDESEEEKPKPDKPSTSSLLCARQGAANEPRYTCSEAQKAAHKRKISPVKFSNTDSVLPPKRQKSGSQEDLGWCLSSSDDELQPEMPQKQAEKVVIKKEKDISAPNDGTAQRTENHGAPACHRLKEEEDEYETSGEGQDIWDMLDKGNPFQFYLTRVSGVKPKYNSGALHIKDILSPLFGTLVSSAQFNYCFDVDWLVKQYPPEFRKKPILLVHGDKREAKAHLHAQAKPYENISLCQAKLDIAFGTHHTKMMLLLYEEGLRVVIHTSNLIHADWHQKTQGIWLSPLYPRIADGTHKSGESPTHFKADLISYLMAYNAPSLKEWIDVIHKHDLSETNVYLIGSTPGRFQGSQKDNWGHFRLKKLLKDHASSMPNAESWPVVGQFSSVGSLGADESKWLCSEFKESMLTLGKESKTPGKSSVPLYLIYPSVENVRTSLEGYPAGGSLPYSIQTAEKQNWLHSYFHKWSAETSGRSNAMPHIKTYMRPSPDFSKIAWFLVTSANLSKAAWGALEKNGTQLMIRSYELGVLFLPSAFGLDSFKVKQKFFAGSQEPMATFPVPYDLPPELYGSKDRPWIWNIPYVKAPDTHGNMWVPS
#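 Recombinant human Tdp1 (E. coli-expressed, 1 nM final) preincubated with compounds 15 min at room temperature, then 5'-biotin/3'-phosphotyrosine-FITC DNA substrate (15 nM final) added for 5 min. AlphaScreen beads (10 ug/ml final) added 10 min; cleavage lowers signal.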
# TGFb inhibitor: blocks TGF-b signaling. HepG2 CAGA-GFP TGF-b/SMAD3 reporter, GFP fluorescence, 18 h; TGF-beta stimulated, 500 pg/mL final. Potency, µM (series often up to 46.1 µM), for the others: at the highest dose activity, negative = inhibition, actives largely listed as inhibitors. 410,000 compounds, 1.2% hits; further: potency means the concentration at half of the fitted maximal effect; on the % scale 0 is the no-effect control and ±100 the full control effect; nearly all actives have a fitted effect of over 65% in size
#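 First, reporter cells (HEPG2 CAGA-GFP) rested 2 h at 37 degrees C. Next, compounds were pinned in and TGF-beta added to 500 pg/mL final. After 18 h, GFP was imaged per cell and summed per well.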
# The depositor's hits bear a star; u = inconclusive; x = not tested or not shown; ! = not confirmed by another sample; [ ] = remark or other dose. Unless noted, the call rests on the fitted dose curve; in most records, active means well fitted curve in the direction sought with a large enough effect; inconclusive means small, poorly fitted or top-dose-only effect, or another doubt; inactive means no such curve, though single readings can be large; an effect the other way counts as inactive or inconclusive.
SMILES,IL-1B inflam inh,TDP1 cell noCPT,HepG2 viability,DT40 TDP1 CPT,TDP1 block,TGFb inhibitor
CC(C)c1ccc(NC(=O)c2ccc(F)c(S(=O)(=O)N3CCCCCC3)c2)cc1,x,u,-13%,u,0%,-7%
COc1ccc(-n2cnnc2SCC(=O)Nc2cc(C(C)(C)C)nn2-c2ccccc2)cc1,-2,-7%,-7%,3%,-4%,1%
O=C(/C=C/c1ccc(Br)cc1)NC(=O)c1ccccc1O,-95*,u,-43%,-11%,-1%,u
O=C(Nc1ccc(N2CCN(C(=O)c3cccs3)CC2)cc1)c1ccccc1F,-62*,18µM*,6%,u,x,-14%
Cn1c(-c2ccc3c(c2)OCO3)cnc1NCc1ccc(Cl)cc1,0,18µM*,-11%,u,10%,-19%
O=C(Cn1cc(S(=O)(=O)c2ccccc2)c(=O)c2cc3c(cc21)OCO3)Nc1ccccc1,x,-13%,-8%,-10%,1%,-5%
O=C(Nc1nc(-c2ccccn2)cs1)c1ccccc1-n1cnnn1,185,u,-10%,2.6µM*,5%,u
Cc1ccc(NC(=O)CCCCCCCCCCC2COCCO2)c(C)c1 (centres undefined),1,18µM*,-1%,21µM*,3%,-7%
Cc1noc(C)c1NC(=O)N(C)C[C@H]1Oc2c(NS(=O)(=O)c3cn(C)cn3)cccc2C(=O)N([C@H](C)CO)C[C@@H]1C,0,6%,-34%,4%,1%,-8%
COc1cc(/C=N/NC(=O)c2cc(-c3c(C)nn(-c4ccccc4)c3C)n[nH]2)ccc1O,-29,u,-31%,23µM*,5%,19%
O=C(CCl)NC1CCCc2ccccc21 (centres undefined),-98*,18µM*,1%,15µM*,6%,1%
Cc1cc(NS(=O)(=O)c2ccc3nc(-c4ccccc4)[nH]c3c2)ccc1Br,x,15µM*,-98%,u,8%,u
C=CCN(C(=O)c1cccc(N2C(=O)C3CC=CC(C)C3C2=O)c1)c1ccccc1 (centres undefined),35,4.6µM*,2%,u,1%,-19%
Clc1cccc[n+]1CCCCCC[n+]1ccccc1Cl,x,-98%,7%,35µM*,x,-4%
Cc1cc(Cl)cc(C)c1OCCCCCn1ccnc1,-91*,u,-46%,18µM*,7%,u
Cc1ccc2c(c1)-n1c(nc3ccc(C)cc3c1=O)C(Cc1ccccc1)NC2=O (centres undefined),x,x,x,x,2%,x
CCN(CC)C(=O)c1[nH]cnc1C(=O)NCC(=O)OC(C)(C)C,7,-10%,-3%,0%,x,-4%
Cc1ccc(NS(=O)(=O)c2cc(C(=O)Nc3cccnc3)ccc2C)cc1,0,u,8%,0%,5%,4%
N=c1ncn(C2OC(CO)C(O)C2O)c2nc(Br)[nH]c12 (centres undefined),-26,u,3%,-1%,x,-8%
Cc1ccc(O)c(NC(=S)NC(=O)/C=C/c2ccco2)c1,-7,6.5µM*,-12%,7.3µM*,0%,-13%
O=C(Nc1ccn(CCCNCC(c2ccccc2)c2ccccc2)c(=O)n1)OCc1ccccc1,u,23µM*,-116%,u,x,16µM*
CCc1sc(-c2cc3ccccc3oc2=O)nc1-c1ccc(C)cc1,x,-19%,-12%,9%,x,-4%
CC(=O)OC[C@H]1O[C@@H](O/N=C\[C@@H](C)[C@H](OCc2ccccc2)C(C)C)[C@H](OC(C)=O)[C@@H](OC(C)=O)[C@H]1OC(C)=O,x,x,x,x,2%[21 µM],x
CCOc1ccccc1CN1CCN(CCCc2ccccc2)CC1CCO (centres undefined),-28,u,-18%,u,x,-3%
COC(=O)C1CCCN1C(=O)COc1ccc(Cl)cc1Br (centres undefined),8,u,-31%,18µM*,8%,-25%
SMILES,IL-1B inflam inh,TDP1 cell noCPT,HepG2 viability,DT40 TDP1 CPT,TDP1 block,TGFb inhibitor
Cc1c(N=C=O)cccc1N=C=O,x,x,x,x,3%,x
Cc1ccc(NS(=O)(=O)c2cccc(C(=O)N/N=C/c3c(C)nn(-c4ccccc4)c3N3CCCC3)c2)c(C)c1,-18,u,3%,u,5%,0%
COc1ccccc1NCC(=O)NC(=O)NC1CCCCC1,-13,u,-4%,u,5%,-3%
CCN(CC)CC(=O)Nc1ccc2c(c1)Nc1ccccc1CC2,-14,16µM*,-50%,u,9%,9%
Cc1ccc(NC(=O)C2CCCN(S(=O)(=O)c3cccc4cccnc34)C2)c(Br)c1 (centres undefined),x,u,-28%,u,5%,-22%
CCOC(=O)C1=C(C)C(c2ccc(OC)cc2)NC(=S)N1 (centres undefined),4,29µM*,1%,21µM*,4%,9%
Cc1cccc(NC(=O)c2cc3c(s2)-c2c(C)cccc2OC3)n1,20,u,-3%,u,3%,-15%
Oc1ccc(/C=N/N2CCOCC2)c(O)c1O,-19,4.1µM*,-21%,4.1µM*,u,-6%
CNC(=O)/C(C#N)=C/c1c(N2CCCCCC2)nc2c(C)cccn2c1=O,-3,-17%,-29%,u,x,u
Cc1cc(C)cc(C(=O)N/N=C/c2ccoc2)c1,-11,24%,2%,-3%,3%,-2%
Cc1ccc(OCCC(=O)Nc2ccc(S(=O)(=O)N3CCCC3)cc2)cc1,u,15µM*,-26%,u,-1%,-28%
COc1ccccc1/C=N/NC(=O)c1ccccc1Cl,-67*,7%,5%,11%,0%,-17%
O=C(CNc1ccccc1)N/N=C/c1c(O)ccc2ccccc12,216,6.5µM*,-42%,10µM*,x,u
COCC(=O)OC/C(O)=C(\C#N)c1nc2ccccc2[nH]1,-104*,2.6µM*,-15%,2.9µM*,5%,-7%
COc1ccc2cc(CNc3ccc(OC)c(OC)c3)c(=O)n(CC(=O)Nc3ccc(C)cc3)c2c1,x,x,-8%,x,6%,14%
COC(=O)c1ccc(C2c3[nH]c4ccccc4c3C[C@H]3C(=O)N(C4CCN(Cc5ccccc5)CC4)CC(=O)N23)cc1 (some centres undefined),0,u,-17%,u,x,-21%
Cc1ccsc1/C=N/NC(=O)CNC(=O)c1cccc([N+](=O)[O-])c1C,5,-17%,1%,-9%,5%,0%

# Screening data (PubChem)
